Assay results as given in the supplement of paper PMC9950053.
Structures can show the parent of a compound that is named as a salt.

test system: Danio rerio larvae (5 dpf); test: combined optomotor response (time in upper well half, down vs up moving lines, periods 7-14) minus DMSO control (percentage points); higher = stronger optomotor response than DMSO larvae; conditions: 10 µM; exposure time: 3 h pre-incubation + 3 h imaging
Method: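 Wild-type 5 dpf zebrafish larvae (n=48 per drug, 96-well plates, 28.5 °C) were exposed to Tocris FDA-approved library compounds at 10 µM (0.1% DMSO) for 3 h before and 3 h during imaging. Images were taken every 6 s during visual and acoustic stimuli, and larvae were tracked with Z-LaP Tracker. Each measure is the treated-group mean minus the DMSO control mean (n=844), in percentage points. This mapping covers compounds with 5-character plate codes.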

Row | SMILES | combined optomotor response
1 | OC(c1cc(C(F)(F)F)nc2c(C(F)(F)F)cccc12)C1CCCCN1 (stereo unspecified) [Mefloquine hydrochloride] | -2.6
2 | NC(=O)OCC(COC(N)=O)c1ccccc1 [Felbamate] | -0.92
3 | CNC(=O)c1cc(Oc2ccc(NC(=O)Nc3ccc(Cl)c(C(F)(F)F)c3)cc2)ccn1 [Sorafenib] | -1.64
4 | CCCc1nn(C)c2c(=O)[nH]c(-c3cc(S(=O)(=O)N4CCN(C)CC4)ccc3OCC)nc12 [Sildenafil citrate] | -0.855
5 | COc1ccccc1Oc1c(NS(=O)(=O)c2ccc(C(C)(C)C)cc2)nc(-c2ncccn2)nc1OCCO [Bosentan] | 1.31
6 | CC[C@H]1OC(=O)[C@H](C)[C@@H](O[C@H]2C[C@@](C)(OC)[C@@H](O)[C@H](C)O2)[C@H](C)[C@@H](O[C@@H]2O[C@H](C)C[C@H](N(C)C)[C@H]2O)[C@](C)(O)C[C@@H](C)CN(C)[C@H](C)[C@@H](O)[C@]1(C)O [Azithromycin] | -4.55
7 | CNS(=O)(=O)Cc1ccc2[nH]cc(CCN(C)C)c2c1 [Sumatriptan succinate] | -0.931
8 | OCc1cc(C(O)CNCCCCCCOCCCCc2ccccc2)ccc1O (stereo unspecified) [Salmeterol xinafoate] | 0.619
9 | N#Cc1ccc2[nH]cc(CCCCN3CCN(c4ccc5oc(C(N)=O)cc5c4)CC3)c2c1 [Vilazodone hydrochloride] | -6.69
10 | O=C(O)C[C@H](O)C[C@H](O)/C=C/c1c(C2CC2)nc2ccccc2c1-c1ccc(F)cc1 [Pitavastatin calcium] | 8.14
11 | O=C1CCc2ccc(OCCCCN3CCN(c4cccc(Cl)c4Cl)CC3)cc2N1 [Aripiprazole] | 1.74
12 | CCCCCCCN(CC)CCCC(O)c1ccc(NS(C)(=O)=O)cc1 (stereo unspecified) [Ibutilide hemifumarate] | 5.81
13 | COCCc1ccc(OCC(O)CNC(C)C)cc1 (stereo unspecified) [Metoprolol tartrate] | 1.91
14 | CN(C)CCc1c[nH]c2ccc(C[C@H]3COC(=O)N3)cc12 [Zolmitriptan] | 5.82
15 | CC(=O)Oc1cc2c(s1)CCN(C(C(=O)C1CC1)c1ccccc1F)C2 (stereo unspecified) [Prasugrel] | 6.75
16 | CN(C)C(=N)NC(=N)N [Metformin hydrochloride] | 8.63
17 | NS(=O)(=O)c1cc2c(cc1Cl)NC(C1CC3C=CC1C3)NS2(=O)=O (stereo unspecified) [Cyclothiazide] | 0.296
18 | COc1cc2nccc(Oc3ccc(NC(=O)C4(C(=O)Nc5ccc(F)cc5)CC4)cc3)c2cc1OC | 0.162

Row | SMILES | combined optomotor response
19 | C#CCN[C@@H]1CCc2ccccc21 [Rasagiline mesylate] | 6.3
20 | N#C[C@@H]1C[C@@H]2C[C@@H]2N1C(=O)[C@@H](N)C12CC3CC(CC(O)(C3)C1)C2 [Saxagliptin hydrochloride] | -2.67
21 | CN[C@H]1CC[C@@H](c2ccc(Cl)c(Cl)c2)c2ccccc21 [Sertraline hydrochloride] | -6.63
22 | CCc1nc(N)nc(N)c1-c1ccc(Cl)cc1 [Pyrimethamine] | 7.22
23 | Cc1cc2c(s1)Nc1ccccc1N=C2N1CCN(C)CC1 [Olanzapine] | 8.87
24 | CC(C)COCC(CN(Cc1ccccc1)c1ccccc1)N1CCCC1 (stereo unspecified) [Bepridil hydrochloride] | 8.48
25 | CC(C)OC(=O)C(C)(C)Oc1ccc(C(=O)c2ccc(Cl)cc2)cc1 [Fenofibrate] | 2.45
26 | COc1cc(N)c(Cl)cc1C(=O)NC1CCN(CCCOc2ccc(F)cc2)CC1OC (stereo unspecified) [Cisapride] | 4.72
27 | COc1ccccc1OCC(O)CN1CCN(CC(=O)Nc2c(C)cccc2C)CC1 (stereo unspecified) [Ranolazine dihydrochloride] | 10.9
28 | CCCC1O[C@@H]2C[C@H]3[C@@H]4CCC5=CC(=O)C=C[C@]5(C)[C@H]4[C@@H](O)C[C@]3(C)[C@]2(C(=O)CO)O1 (stereo partly specified) [Budesonide] | 2.27
29 | CC(C)(C(=O)O)c1ccc(C(O)CCCN2CCC(C(O)(c3ccccc3)c3ccccc3)CC2)cc1 (stereo unspecified) [Fexofenadine hydrochloride] | 3.85
30 | CNCc1ccc(-c2[nH]c3cc(F)cc4c3c2CCNC4=O)cc1 [Rucaparib camsylate] | 4.21
31 | OCCN1C[C@H](O)[C@@H](O)[C@H](O)[C@H]1CO [Miglitol] | 5.48
32 | COc1cc([C@@H]2c3cc4c(cc3[C@@H](O[C@@H]3O[C@@H]5CO[C@@H](C)O[C@H]5[C@H](O)[C@H]3O)[C@H]3COC(=O)[C@H]23)OCO4)cc(OC)c1O [Etoposide] | 4.51
33 | O=c1n(CCCN2CCN(c3cccc(Cl)c3)CC2)nc2ccccn12 [Trazodone hydrochloride] | 2.35
34 | CC(=O)Nc1ccc(O)cc1 [Acetaminophen] | 0.558
35 | Clc1ccc2nsnc2c1NC1=NCCN1 [Tizanidine hydrochloride] | 1.65
36 | C[C@H]1O[C@H](O[C@H]2[C@H](O)[C@@H](O)[C@@H](O[C@H]3[C@H](O)[C@@H](O)C(O)O[C@@H]3CO)O[C@@H]2CO)[C@H](O)[C@@H](O)[C@@H]1N[C@H]1C=C(CO)[C@@H](O)[C@H](O)[C@H]1O (stereo partly specified) [Acarbose] | 3.82
